{"source": "PubChem BioAssay (EPA / NIEHS)", "key": {"[1]": {"experiment": "Tanguay_ZF_120hpf_SWIM_legacy: (Legacy) Oregon State University Tanguay Lab 120 Hour Post-fertilization zebrafish Assay for Swim Bladder Malformation (AID 2283654);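 note: swim bladder malformation in each larva scored yes or no under brightfield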", "procedure,_shortened": "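Scoring is binary for swim bladder defects at 120 hpf, by brightfield inspection of zebrafish larvae. Embryos were exposed singly from 6 hpf after pronase dechorionation, at 28C with 0.64% DMSO; mortality excluded scoring.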"}, "[2]": {"experiment": "Tanguay_ZF_120hpf_TRUN_legacy: (Legacy) Oregon State University Tanguay Lab 120 Hour Post-fertilization zebrafish Assay for Truncated Body (AID 2283655)", "procedure,_shortened": "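Single dechorionated zebrafish embryos received test chemical from 6 hpf in 0.64% DMSO, kept at 28C. At 120 hpf, brightfield inspection noted any truncated body.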"}, "[3]": {"experiment": "CCTE_Padilla_ZF_144hpf_TERATOSCORE: (Legacy) CCTE's 144 Hour Post-fertilization zebrafish Assay Teratoscore, Padilla Lab (AID 2283679; active = hit-call score of the fitted dose curve at least 0.9, where 1 is the maximum; inactive = score below 0.9;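 for AC50: higher score means more developmental defects relative to DMSO baseline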)", "procedure,_shortened": "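Larvae scored by eye at 144 hpf for death, hatching and malformations after a day in clean Hanks'. Before that, daily-renewed exposure at 80 uM (0.4% DMSO, 26C) from roughly 6-8 hpf through 5 dpf, 4 embryos per chemical.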"}, "[4]": {"experiment": "Tanguay_ZF_120hpf_NC_legacy: (Legacy) Oregon State University Tanguay Lab 120 Hour Post-fertilization zebrafish Assay for Notochord and Tail Malformation (AID 2283656)", "procedure,_shortened": "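Binary scoring of notochord distortion by brightfield microscopy; embryos dying were not scored. Wild-type Tropical 5D embryos, chorion removed, exposed singly and statically from 6 to 120 hpf, 28C, sealed, 0.64% DMSO.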"}, "[5]": {"experiment": "Tanguay_ZF_120hpf_TR_legacy: (Legacy) Oregon State University Tanguay Lab 120 Hour Post-fertilization zebrafish Assay for Touch Response (AID 2283667)", "procedure,_shortened": "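Binary touch-response endpoint in larvae at 120 hpf after static waterborne exposure from embryo stage (28°C, 0.64% DMSO vehicle, 5 uM trimethyltin chloride as positive control); embryos dead at 24 or 120 hpf excluded; fitted as gain versus DMSO.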"}}, "note": "Inconclusive results are not listed. Calls of active or inactive are those of the source. Rule for the calls, unless noted: active = hit-call score of the fitted dose curve at least 0.9, where 1 is the maximum; inconclusive = response in the unintended direction; inactive = score below 0.9.", "data": [{"smiles": "CCCCC(CC)COC(=O)CCCCC(=O)OCC(CC)CCCC", "note": "(centres undefined)", "values": [{"measurement": "outcome", "setting": "[1]", "value": "inactive"}, {"measurement": "outcome", "setting": "[2]", "value": "inactive"}, {"measurement": "outcome", "setting": "[3]", "value": "inactive"}]}, {"smiles": "c1ccc2c(c1)Cc1ccccc1-2", "values": [{"measurement": "outcome", "setting": "[1]", "value": "inactive"}, {"measurement": "outcome", "setting": "[4]", "value": "inactive"}]}, {"smiles": "CC[C@H](C)[C@@H](C(=O)O)n1sc2ccccc2c1=O", "values": [{"measurement": "outcome", "setting": "[2]", "value": "inactive"}, {"measurement": "outcome", "setting": "[5]", "value": "inactive"}]}, {"smiles": "CCc1nn(C2CCCCC2)c2cc(C3(C#N)CCC(C(=O)O)CC3)ccc12", "note": "(centres undefined)", "values": [{"measurement": "AC50", "setting": "[1]", "value": "419 nM (active)"}, {"measurement": "AC50", "setting": "[2]", "value": "171 nM (active)"}, {"measurement": "AC50", "setting": "[3]", "value": "263 nM (active)"}]}, {"smiles": "CCCCCCCCOC(=O)CCCCCCCCC(=O)OCCCCCCCC", "values": [{"measurement": "outcome", "setting": "[1]", "value": "inactive"}, {"measurement": "outcome", "setting": "[2]", "value": "inactive"}, {"measurement": "outcome", "setting": "[5]", "value": "inactive"}, {"measurement": "outcome", "setting": "[3]", "value": "inactive"}]}]}
